Source: PubChem (Broad Institute)
The sample as a whole holds a higher share of hits than the screen did.
Tg IFNy HTS: T. gondii growth inhibition under IFN-gamma. 69,000 tested, 3.8% active. activity change, negative = inhibition, % (no concentration beside the values). Toxoplasma gondii growth in IFN-gamma-treated host cells; hits give low values; in the data active means activity change below about -70%, passing the limit was not always enough;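 further: host cells are HeLa cells infected with Toxoplasma gondii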
* = called active by the depositor.

SMILES	Tg IFNy HTS
CCCNC(=O)c1c(O)c2cccnc2n(-c2ccc(OC)cc2)c1=O	143
O=C(NCc1ccccc1)Nc1ccc(-c2nc(-c3cccc(Br)c3)co2)cc1	-30
Cc1ccc(NC(=O)C(=O)N(C)Cc2snnc2C)c(C)c1	-1
C[C@H](CO)N1C[C@H](C)[C@@H](CN(C)Cc2ccc(Cl)c(Cl)c2)OCCCC[C@H](C)Oc2ccc(NS(=O)(=O)c3cccs3)cc2C1=O	-173*
COC[C@@H]1CN(C)C[C@@]12CCN(C(=O)/C=C/c1cccs1)C2	3
COCCN1CCCC12CCN(c1cccc(F)c1)CC2	-13
Cc1ccccc1-c1ccc2c(-c3ncc(C(=O)NCCN(C)C)s3)noc2c1	-54
O=C(Nc1ccccc1F)c1c(O)c2cccnc2n(-c2cccc(F)c2)c1=O	25
O=C1C(Cl)=C(NCCN2CCOCC2)C(=O)c2ncccc21	-80*
O=C(Cn1ncc2c(N3CCOCC3)ncnc21)NCc1ccccc1Cl	74
CCS(=O)(=O)N1CCC2(CC1)CC(OCC1CCOCC1)CO2 (centres undefined)	10
Cn1ccnc1-c1nc(NCc2ccccn2)ncc1-c1cccc(Cl)c1	-25
CC(C)(C)c1ccc(C(CC(=O)c2ccccc2)C(C#N)C#N)cc1 (centres undefined)	-65
Cc1ccc(OCc2occc2C(=O)N2CCOC(C(F)(F)F)C2)cc1 (centres undefined)	-1
CCc1cc(Cn2nc(CC3CCNCC3)n(CC)c2=O)on1	5
CC(C)C(=O)c1cc2c(s1)CCN2S(C)(=O)=O	-85*
CCNc1ccnc(-c2cccc3[nH]ccc23)n1	36
COc1cccc(NC(=O)c2c(O)c3cccnc3[nH]c2=O)c1	84
Cc1ccc(CN2C[C@@H]3c4nc(N5CCCC(C)C5)ncc4CS(=O)(=O)[C@H]3C2)cc1 (some centres undefined)	170
c1ccc(CCc2n[nH]c(Cc3ccc(-n4cnnn4)cc3)n2)cc1	0
O=C(O)c1cccnc1NCC1CCCO1 (centres undefined)	-28
NC(=O)C1(N2CCCCC2)CCN(c2ncc(NC(=O)c3ccc(Cl)cc3)cc2C(=O)O)CC1	2
C=CC(=O)Nc1cccc(Oc2nc(Nc3ccc(N4CCN(C)CC4)cc3)ncc2Cl)c1	-57
Cc1cc(C)n(Cc2nc(-c3ccc(NC(=O)c4ccc(F)cc4F)cc3)oc2C)n1	-85*
O=C(Cc1ccccc1)Nc1ccc(Cl)cc1	-60
SMILES	Tg IFNy HTS
C[C@@H]1CN(Cc2ccccc2F)CCN1CC(=O)Nc1ccc(N2CCCCCC2)cc1	444
Cc1c(C)n(C(=O)CSc2nnc(-c3ccccc3)o2)c2ccccc12	6
O=C(c1ccc(Br)cc1)N1CCc2c([nH]c3ccccc23)C1c1cccnc1 (centres undefined)	-86*
CCn1c(=O)c(-c2nc(-c3ccc(F)cc3)no2)c(O)c2ccc(F)cc21	104
COCCN1C(=O)CCC12CCN(C(=O)c1cnoc1C)CC2	-54
O=C(NC1CCC(n2cnnc2)CC1)C1CC12CCCC2 (centres undefined)	-1
Cc1ccc(NC(=O)c2nc(Nc3ccccc3)c3ccccc3n2)c(C)c1	-41
COC(=O)C1=C(C)NC(C)=C(C(=O)OCCN(C)Cc2ccccc2)C1c1cccc([N+](=O)[O-])c1 (centres undefined)	16
Cc1cnn(Cc2nc(-c3ccc(NC(=O)c4ccc(F)cc4F)cc3)oc2C)c1	-4
Cc1ccc(CN(Cc2ccc3c(c2)OCO3)Cc2cnc(C)[nH]2)cc1	-28
O=C(c1cc(COc2ccccc2)[nH]n1)N(Cc1ccsc1)C1CC1	-19
COC(=O)c1c(NCC(C)C)c2cccc(Cl)c2[nH]c1=O	-7
CC(=O)C(C)(C)OC(=O)NCCc1ccc(Cl)cc1	-76*
CN(C)C(=O)N[C@H]1CN(S(C)(=O)=O)C2CCCOC21 (some centres undefined)	-7
CCCc1nc(NCc2nnnn2-c2ccccc2)c2cnn(C)c2n1	-9
CCOc1ccc(NC(=O)Nc2ccc(-c3nc(-c4cccc(Br)c4)co3)cc2)cc1	1
COCCN1CCOCC12CCN(C(=O)c1cn(C)cn1)CC2	5
CC(C)CN1C(=O)CCc2cc(NS(=O)(=O)c3ccc(Cl)cc3)ccc21	-80*
O=C(NCC(c1ccccc1)c1c[nH]c2ccccc12)c1ccc(C(F)(F)F)cc1 (centres undefined)	-88*
O=C(c1cc2cccnc2n(Cc2ccccc2)c1=O)N1CCN(Cc2ccccc2)CC1	9
COc1ccc(OC)c(NC(=O)c2cncc(NS(=O)(=O)c3ccc(Br)cc3)c2)c1	19
